Test results as given in the supplement of paper PMC6555819.

Experiments:
Experiment in all cases: PBM binding z-score (relative to random genomic background probes); higher = stronger binding; sequences stand for … in GC…GCGATTGACAGCGTAGAATGAAGG
[1] = tested on: RARb homodimer (NR concentration 270 nM)
Outline: (§1)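 Ligand-free nuclear receptor dimers were applied to custom Agilent 4×180K protein-binding microarrays whose double-stranded probes carried direct-repeat seeds, single-nucleotide variants, half-site ablations and random human genomic background sequences in 34-nt variable regions. Incubation lasted 1 h. Binding z-scores were computed against the random background probes from regression-normalized fluorescence.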

[2] = tested on: RARg:RXRa (NR concentration 270 nM, RXRa partner concentration 90 nM)
Outline: as §1

[3] = tested on: RARg homodimer (NR concentration 270 nM)
Outline: as §1

[4] = tested on: RXRa DBDmut IVT, anti-RXR (DBD mutation: RXRa K156A/R161A, NR concentration 90 nM)
Outline: as §1

[5] = tested on: RXRa homodimer (NR concentration 180 nM)
Outline: as §1

[6] = tested on: THRa:RXRa (NR concentration 90 nM, RXRa partner concentration 90 nM)
Outline: as §1

[7] = tested on: THRa homodimer (NR concentration 90 nM)
Outline: as §1

[8] = tested on: VDR homodimer (NR concentration 270 nM)
Outline: as §1

Q: ATCGAAATGTCGAAGGTGAGTATACCCACCCGAA was tested. Which PBM binding z-score [1] did it give?
A: -0.167

Q: And the PBM binding z-score [2]?
A: 0.233

Q: And the PBM binding z-score [3]?
A: 0.587

Q: What about the PBM binding z-score [4] of the same sequence?
A: -0.753

Q: And the PBM binding z-score [5]?
A: 0.434

Q: What about the PBM binding z-score [6] of the same sequence?
A: -0.023

Q: What about the PBM binding z-score [7] of the same sequence?
A: -0.43

Q: And the PBM binding z-score [8]?
A: -0.0115

Q: Which results are given for ACAGACAGGTGAGTGAAGGTGACTCAGCTGGACG?
A: PBM binding z-score [1]: 0.821; PBM binding z-score [2]: 0.36; PBM binding z-score [3]: 0.791; PBM binding z-score [4]: -0.543; PBM binding z-score [5]: 0.523; PBM binding z-score [6]: 2; PBM binding z-score [7]: -0.223; PBM binding z-score [8]: -0.311

Q: AGTCAATGTTCATCTAGGTAACGTAAGATATGCT was tested. Which PBM binding z-score [1] did it give?
A: -0.0821

Q: And the PBM binding z-score [2]?
A: 0.125

Q: What about the PBM binding z-score [3] of the same sequence?
A: 0.41

Q: And the PBM binding z-score [4]?
A: 0.291

Q: And the PBM binding z-score [5]?
A: 0.0893

Q: What about the PBM binding z-score [6] of the same sequence?
A: 0.616

Q: And the PBM binding z-score [7]?
A: 0.345

Q: What about the PBM binding z-score [8] of the same sequence?
A: -0.282

Q: For TCTTGTAGATCAAGCAGGTTAGGAAAGCCTGAGT, which PBM binding z-score [1] is on record?
A: 0.012

Q: And the PBM binding z-score [2]?
A: -0.289

Q: And the PBM binding z-score [3]?
A: -0.589

Q: And the PBM binding z-score [4]?
A: 0.37

Q: What about the PBM binding z-score [5] of the same sequence?
A: -0.0446

Q: What about the PBM binding z-score [6] of the same sequence?
A: 0.0299

Q: What about the PBM binding z-score [7] of the same sequence?
A: -0.467

Q: And the PBM binding z-score [8]?
A: 0.231

Q: With TTATCAAGGTGAAGGTCGTTGATCCCTCTGTAGA as the sequence, how does the PBM binding z-score [1] read?
A: 1.82

Q: And the PBM binding z-score [2]?
A: 1.55

Q: And the PBM binding z-score [3]?
A: 1.33

Q: What about the PBM binding z-score [4] of the same sequence?
A: 0.598

Q: And the PBM binding z-score [5]?
A: 1.89

Q: What about the PBM binding z-score [6] of the same sequence?
A: 2.68

Q: And the PBM binding z-score [7]?
A: 1.3

Q: And the PBM binding z-score [8]?
A: 1.23

Q: GCTAGTTGGTCAGTAAAAGGTTACACACCGGTCG was tested. Which PBM binding z-score [1] did it give?
A: 2.7

Q: What about the PBM binding z-score [2] of the same sequence?
A: 2.11

Q: What about the PBM binding z-score [3] of the same sequence?
A: 1.34

Q: What about the PBM binding z-score [4] of the same sequence?
A: 0.00211

Q: And the PBM binding z-score [5]?
A: 1.59

Q: And the PBM binding z-score [6]?
A: 1.42

Q: What about the PBM binding z-score [7] of the same sequence?
A: 0.424

Q: And the PBM binding z-score [8]?
A: 0.234

Q: Which results are given for TCGAGTAGGTGAGTCGGGGCATTCAGCCAACATA?
A: PBM binding z-score [1]: 0.348; PBM binding z-score [2]: -0.294; PBM binding z-score [3]: -0.378; PBM binding z-score [4]: 0.0607; PBM binding z-score [5]: -0.201; PBM binding z-score [6]: 0.829; PBM binding z-score [7]: -0.305; PBM binding z-score [8]: 0.0574
